# PostGolgi ctrl: growth inhibition of yeast control strain, primary screen, counter-screen for post-Golgi transport modulator project. efflux-deficient yeast background strain, growth absorbance A615, 16 h. actives 5% (n = 98,000). inhibition, % at 10 µM. AID 738, 2007
# PostGolgi yeast: phenotypic screen on post-Golgi transport, primary screen. actives 0.9% (n = 98,000). inhibition, % at 10 µM. post-Golgi transport phenotypic cell assay;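 further: yeast cells grown in 1536-well plates; yeast grown about 18 h at 30C before absorbance read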
# CYP2C9 inh: blockers of cytochrome P450 2C9 activity – biochemical, luminescence, ADME assay, primary screen; CYP2C9 Supersomes, luciferin-H conversion; actives 20% (n = 96,000); inhibition, % at 5 µM; P11712;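 active means blocking of liver enzyme CYP2C9 beyond about 50% at 5 µM, limit read from the data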
# CYP2C19 inhib: blockers of cytochrome P450 2C19 activity – biochemical, luminescence, ADME assay, primary screen; inhibition, % at 5 µM; actives 21% (n = 96,000); CYP2C19 Supersomes, luciferin-H EGE luminescence, 30 min; P33261;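 active means CYP2C19 inhibition above a set limit at 5 µM in the primary screen, cut at about 50% in these data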;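 further: plate controls were negative control wells for no effect and 2.5 mM tranylcypromine positive control for full effect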
# Target sequence (P33261 whole entry, looked up): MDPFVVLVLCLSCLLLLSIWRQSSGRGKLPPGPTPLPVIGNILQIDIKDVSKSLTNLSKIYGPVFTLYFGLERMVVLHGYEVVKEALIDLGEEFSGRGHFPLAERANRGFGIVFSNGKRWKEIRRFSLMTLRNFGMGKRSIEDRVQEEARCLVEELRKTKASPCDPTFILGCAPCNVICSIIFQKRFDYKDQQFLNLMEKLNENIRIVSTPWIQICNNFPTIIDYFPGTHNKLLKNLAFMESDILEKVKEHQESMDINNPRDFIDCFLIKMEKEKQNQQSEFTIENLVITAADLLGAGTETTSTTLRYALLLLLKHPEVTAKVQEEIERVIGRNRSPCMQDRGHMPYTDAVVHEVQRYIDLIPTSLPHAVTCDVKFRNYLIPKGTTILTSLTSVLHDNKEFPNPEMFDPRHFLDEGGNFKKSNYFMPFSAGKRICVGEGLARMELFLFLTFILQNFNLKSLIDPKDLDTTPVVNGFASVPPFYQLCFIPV
# CYP2C19 activ: human CYP2C19 activators, primary screen, biochemical, luminescence; Cytochrome P450 2C19 (Homo sapiens), P33261; recombinant CYP2C19, luciferin-H EGE luminescence; active compounds read high; 0 = fully inhibited enzyme, 1 = untreated enzyme; activation factor at 5 µM; 96,000 tested, under 10 active; AID 1025, 2008;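 active means activation factor of at least 2 at 5 µM in the primary screen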;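 further: 0 = wells with 2.5 mM tranylcypromine and 1 = vehicle-only wells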
# CYP2C9 activ: human CYP2C9 activators, primary screen, biochemical, luminescence. actives 1.4% (n = 96,000). Cytochrome P450 2C9 (Homo sapiens), P11712. recombinant CYP2C9, luciferin-H conversion; active compounds read high; factor 1 = untreated enzyme, 0 = blocked. activation factor at 5 µM. AID 1024, 2008;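 active means activation factor of 2 or more for CYP2C9 at a 5 µM dose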;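 further: 0 = sulfaphenazole-blocked wells and 1 = vehicle-only wells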
# Active calls of the source: *; x = no result given. A selection: hits, their analogues and other compounds. The true share with any hit is near 32%. Unless noted, no stated cut-off is given here; in the data, active means inhibition above about 30%; inactive means the rest.
SMILES,PostGolgi ctrl,PostGolgi yeast,CYP2C9 inh,CYP2C19 inhib,CYP2C19 activ,CYP2C9 activ
CC(C)(C)c1ccc(-c2nnc3sc(-c4ccncc4)nn23)cc1,24.0,-3.7,53.4*,58.3*,0.4,0.5
Cc1cc(S(=O)(=O)NCC(C)C)ccc1OCC(=O)NCc1ccccn1,0.1,-0.3,24.3,-8.5,1.1,0.8
COc1ccccc1-n1c(SCC(N)=O)nc2c(c1=O)SCC2,3.6,-1.7,10.8,2.2,1,0.9
O=C1c2ccccc2NC(c2ccccc2)N1Cc1ccco1 (stereo not given),8.7,6.3,59.5*,34.5,0.7,0.4
COc1cccc2cc(C(=O)N3CCN(c4ccc(C)cc4C)CC3)c(=O)oc12,10.7,4.0,19.6,17.0,0.8,0.8
Cc1ccc(C)n1-c1ccc(C(=O)NCC2CCCO2)cc1 (stereo not given),-3.2,-3.3,18.0,57.9*,0.4,0.8
Cc1cc(C)c2cc(CN(CCO)C(=O)Nc3ccc(F)cc3)c(=O)[nH]c2c1,15.7,11.6,38.4,74.2*,0.3,0.6
CCOC(=O)CSc1nnnn1-c1cc(OC)c(Cl)cc1OC,3.0,4.9,-0.3,23.3,0.8,1
CCN(CC)S(=O)(=O)c1cc(OC)c(Cl)cc1Cl,11.8,-11.7,-203.5,97.3*,0,3*
CC(C)OC(=O)CSc1nnnn1-c1ccc2c(c1)OCCO2,2.9,-5.3,-22.0,74.6*,0.3,1.2
CN1CCc2nc(NC(=O)c3cccc(OC(F)F)c3)sc2C1,4.3,-3.4,-3.3,21.5,0.8,1
CC(=O)c1c(C)[nH]c(C(=O)COC(=O)CN(C)S(=O)(=O)c2ccc(Cl)cc2)c1C,1.2,-1.6,21.7,24.9,0.8,0.8
O=S1(=O)c2ccccc2N=NN1Cc1cc(Cl)cc(Cl)c1,19.0,2.8,53.5*,33.1,0.7,0.5
CCN(CC)S(=O)(=O)c1cc(C(=O)Nc2cccnc2)ccc1Cl,6.1,-3.7,3.2,0.4,1,1
Oc1ccc(Cl)cc1-c1cc(-c2ccccc2)n[nH]1,64.6*,8.2,13.8,50.8*,0.5,0.9
CN1CCN(c2ncnc3c2[nH]c2ccc(F)cc23)CC1,-4.5,-1.6,9.1,9.9,0.9,0.9
Cc1ccc(C2=[N+]([O-])C3(CCCCC/C3=N\NC(N)=O)N(O)C2(C)C)o1 (stereo not given),4.9,18.6,-0.5,0.7,1,1
N#CCN1CCN(CC(=O)Nc2cccc3ccccc23)CC1,-1.3,-0.2,-4.7,-0.6,1,1
CC(C)n1c(Nn2cnnc2)nc2ccccc21,5.4,-2.3,10.2,-0.8,1,0.9
CC(C)(C)C(=O)Nc1ccccc1C(=O)Nc1cc(Cl)ccc1Cl,9.9,-0.3,60.9*,29.2,0.7,0.4
O=C(CC1CCCC1)Nc1ccc2c(c1)CCC2,-1.3,-5.5,19.1,65.9*,0.3,0.8
CCOC(=O)CNC(=O)CSc1nnc(Cn2c(=O)sc3ccccc32)n1-c1ccccc1C,3.4,4.9,28.5,5.0,0.9,0.7
O=C(NCCN1CCOCC1)C1CCN(c2nc3ccccc3o2)CC1,-1.5,12.4,11.3,-3.0,1,0.9
CCSc1ncc(C#N)c(N)n1,6.4,14.3,11.3,2.6,1,0.9
CC(=O)c1c(C)nn(C(=O)N2CCOCC2)c1C,x,x,-2.4,-4.5,1,1
SMILES,PostGolgi ctrl,PostGolgi yeast,CYP2C9 inh,CYP2C19 inhib,CYP2C19 activ,CYP2C9 activ
Cc1occc1-c1nc(-c2ccccn2)no1,-2.0,-2.8,47.5,75.7*,0.2,0.5
Cc1ccc2c(CC(=O)OCc3nc(N)nc(Nc4ccccc4C)n3)coc2c1,36.3*,5.8,46.5,11.5,0.9,0.5
O=C(/C=C/c1ccc([N+](=O)[O-])cc1)NCC1CCCO1 (stereo not given),5.2,4.2,-15.9,-12.4,1.1,1.2
O=C(CCS(=O)(=O)c1cccc2nsnc12)NCc1ccccc1,-7.4,-2.5,x,x,x,x
CCCCOC(=O)CSc1nnc(-c2cc(OC)c(OC)c(OC)c2)o1,32.1*,-2.3,20.4,13.4,0.9,0.8
Cc1nn(Cc2ccc(F)cc2)c(C)c1NC(=O)c1cnn2c1NC(c1ccccc1)CC2C(F)(F)F (stereo not given),2.2,18.2,66.9*,31.9,0.7,0.3
O=C(NCCOc1ccccc1)c1n[nH]c(=O)c2ccccc12,5.7,-6.5,10.6,6.5,0.9,0.9
CCN(CC(=O)NCc1cccs1)c1ccc(S(=O)(=O)N2CCOCC2)cn1,8.4,-8.7,57.3*,-4.7,1,0.4
CC1CCc2ccc(F)cc2N1S(=O)(=O)c1cccs1 (stereo not given),6.4,-3.3,40.5,62.1*,0.4,0.6
O=C(Cn1c(-c2cncs2)nc2ccccc21)NCc1ccccc1,19.7,7.3,22.5,80.2*,0.2,0.8
Cc1cc(=O)c2n(Cc3ccccc3Cl)nc[n+]2[nH]1,11.6,2.0,x,x,x,x
COC(=O)c1[nH]c2cccc(OC)c2c1NC(=O)C(C)N1CCC(C)CC1 (stereo not given),3.5,14.3,-125.4,18.3,0.8,2.3*
Cc1noc(C)c1CSc1ncnc2ccccc12,10.3,-3.3,86.1*,96.2*,0,0.1
CCOC(=O)C(CC(C)C)CP(=O)(O)CNC(=O)OCc1ccccc1 (stereo not given),1.8,0.2,9.7,-1.2,1,0.9
O=C(O)c1cccc(NC(=S)NC(=O)C(c2ccccc2)c2ccccc2)c1,11.2,24.0,81.6*,-3.7,1,0.2
COc1cc(Cn2cnnn2)ccc1O,6.7,20.2,-63.6,-5.1,1.1,1.6
CC(C)(C)C(=O)N1CCC(O)(CS(=O)(=O)Cc2ccccc2Cl)CC1,-2.3,8.2,14.5,13.3,0.9,0.9
Cc1noc(C)c1CSc1nc2ccccc2s1,18.4,-8.5,39.2,94.4*,0.1,0.6
